This is a sample that favours compounds with a hit; in the whole collection about 2.4% have one here.
Pol eta inh – qHTS for Inhibitors of Polymerase Eta; 390,000 compounds, 1.2% hits; Potency, µM (doses to about 114 µM), for the others: at the top dose activity change, negative = inhibition, usual class: inhibitors; recombinant Pol eta, fluorescent DNA replication assay; DNA polymerase eta (Homo sapiens), Q9Y253; further: on the % scale 0 is the no-effect control and ±100 the full control effect
Target sequence (Q9Y253 whole entry, looked up): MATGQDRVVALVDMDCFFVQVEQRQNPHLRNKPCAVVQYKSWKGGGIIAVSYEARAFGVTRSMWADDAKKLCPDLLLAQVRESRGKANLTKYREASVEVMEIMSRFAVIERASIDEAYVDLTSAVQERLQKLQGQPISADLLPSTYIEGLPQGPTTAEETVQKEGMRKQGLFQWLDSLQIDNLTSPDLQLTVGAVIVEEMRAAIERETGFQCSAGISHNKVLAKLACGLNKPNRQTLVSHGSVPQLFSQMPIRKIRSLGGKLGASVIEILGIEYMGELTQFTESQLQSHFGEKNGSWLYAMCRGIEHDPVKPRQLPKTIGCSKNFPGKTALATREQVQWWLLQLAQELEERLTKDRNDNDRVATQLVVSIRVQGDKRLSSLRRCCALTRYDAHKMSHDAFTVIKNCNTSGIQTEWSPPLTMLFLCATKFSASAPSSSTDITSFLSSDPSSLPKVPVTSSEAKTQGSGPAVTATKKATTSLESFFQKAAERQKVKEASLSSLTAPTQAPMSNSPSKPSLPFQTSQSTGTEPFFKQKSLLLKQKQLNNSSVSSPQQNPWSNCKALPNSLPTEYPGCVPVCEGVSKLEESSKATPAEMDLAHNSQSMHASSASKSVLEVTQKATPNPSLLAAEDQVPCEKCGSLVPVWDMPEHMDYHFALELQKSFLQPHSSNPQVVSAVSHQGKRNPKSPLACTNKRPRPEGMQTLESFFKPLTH
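Fluorescent replication assay: 50 nM final substrate added after a 15 min room-temperature compound preincubation with 10 nM enzyme. Signal taken at 0 min and again at 10 min.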
POLK inh – qHTS for Inhibitors of Polymerase Kappa; purified Pol kappa, fluorescent DNA synthesis assay, 10 min; DNA polymerase kappa (Homo sapiens), Q9UBT6; 400,000 compounds, 0.53% hits; Potency, µM (highest dose often 107 µM), without a hit: top-dose activity, negative = inhibition, hits mostly inhibitors; further: on the % scale 0 is the no-effect control and ±100 the full control effect
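Activity was followed as the change in fluorescence between reads at 0 and 10 min after starting the reaction with 50 nM substrate. Beforehand, 10 nM polymerase had been preincubated with compound for 15 min at room temperature.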
FEN1 inh – qHTS Assay for the Inhibitors of Human Flap endonuclease 1 (FEN1). 390,000 compounds, 0.35% hits. Recombinant FEN1 flap cleavage, fluorescence, 15 min. P39748. Potency, µM (series often up to 114 µM), for inactives: at the top dose activity change, negative = inhibition, hits mostly inhibitors; further: on the % scale 0 is the no-effect control and ±100 the full control effect; nearly all actives have a fitted effect of over 65% in size
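FEN1 at 10 nM preincubated with compounds 15 min at room temperature, then flap DNA substrate added at 50 nM final. Signal read at 0 and 15 min; concentration-response fitted with four-parameter Hill equation.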
TDP1 block – qHTS Assay for Inhibitors of Tyrosyl-DNA Phosphodiesterase (TDP1) | recombinant TDP1, AlphaScreen DNA substrate cleavage | Potency, µM (doses to about 130 µM), inactives show at the highest dose activity change, negative = inhibition, hits mostly inhibitors | 350,000 compounds, 0.28% hits; further: on the % scale 0 is the no-effect control and ±100 the full control effect; nearly all actives have a fitted effect of over 40% in size
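Recombinant E. coli-expressed Tdp1 (1 nM) preincubated with compound 15 min at RT, then 5'-biotin/3'-phosphotyrosine-FITC DNA substrate (15 nM) added for 5 min. AlphaScreen beads (10 ug/ml) added, 10 min RT; tyrosine-FITC cleavage read as signal loss.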
Pol beta inh – qHTS Assay for Inhibitors of DNA Polymerase Beta; P06746; Pol beta primer extension/strand displacement, fluorescence kinetic; Potency, µM (doses to about 114 µM), for inactives: at the highest dose activity change, negative = inhibition, actives largely listed as inhibitors; 340,000 compounds, 1.3% hits; AID 485314, 2010; further: on the % scale 0 is the no-effect control and ±100 the full control effect
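Kinetic readout of DNA synthesis with strand displacement by Pol beta. Compound and 10 nM enzyme sit 15 min at room temperature; 50 nM substrate starts the reaction, read immediately and at 10 min.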
POLI inh – qHTS for Inhibitors of Polymerase Iota | DNA polymerase iota (Homo sapiens), Q9UNA4 | Pol iota fluorescent replication assay, 10 min | Potency, µM (top dose mostly 115 µM), for the others: at the highest dose activity, negative = inhibition, actives largely listed as inhibitors | 390,000 compounds, 1% hits
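Fluorescent replication assay read twice, at 0 min and 10 min after adding 50 nM (final) substrate. Enzyme (10 nM) and compounds were first incubated 15 min at room temperature; enzyme-free buffer wells were negative controls.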
* = called active by the depositor; ? = inconclusive; / = no result shown; [ ] = dose if it differs, or a comment. The call rests on the fitted dose curve; in most records, active means well fitted curve in the direction sought with a large enough effect; inconclusive means small, poorly fitted or top-dose-only effect, or another doubt; inactive means no such curve, though single readings can be large; an effect the other way counts as inactive or inconclusive. Potency means the concentration at half of the fitted maximal effect.

SMILES | Pol eta inh | POLK inh | FEN1 inh | TDP1 block | Pol beta inh | POLI inh
O=c1cc(CN2CCN(c3ccccc3O)CC2)nc2sccn12 | 20µM* | -12% | 2% | -12% | ? | 45µM*
COC(=O)c1ccc(-n2c(C)cc(C(=O)CCl)c2C)cc1 | ? | -5% | 16% | 8% | -11% | 13µM*
Cc1cc(NS(=O)(=O)c2ccc(NC(=O)c3cnc4sccn4c3=O)cc2)nc(C)n1 | 8.9µM* | ? | 13% | / | ? | ?
CCn1c(CSc2n[nH]c(N)n2)nc2cc(C(=O)O)ccc21 | ? | -17% | -32% | -7% | ? | 50µM*
NNC(=O)c1ccc(C(=O)N(c2ccccc2)c2ccccc2)cc1 | / | -12% | 7% | / | / | 5%
Cc1ccccc1NC(=O)CSc1nnc(-c2ccco2)c(-c2ccco2)n1 | 50µM* | 32µM* | 56µM* | -12% | 14µM* | 10µM*
Cc1ccnc(SCC(=O)Nc2sccc2C#N)n1 | -27% | ? | -3% | 0% | 32µM* | ?
CN(C)Cc1cc(C(C)(C)C)cc(C(C)(C)C)c1O | 2% | -16% | 18% | 0% | -2% | 1%
Nc1c(C(=O)OCC(=O)Nc2cccc([N+](=O)[O-])c2)[nH]c(=O)[nH]c1=O | 25µM* | -32% | ? | -11% | / | ?
CCCCCCc1cc2cc(C(N)=O)c(=N)oc2cc1O | / | / | / | 2% | 32µM* | /
O=c1cc(-c2cccc(O)c2O)oc2ccccc12 | / | 13µM* | / | 17% | / | /
COc1ccccc1/C=C/C(=O)NCC(=O)N/N=C(/C)c1ccc(Cl)cc1 | 2% | -3% | -15% | -1% | 13% | -7%
C[C@@H]1C=CCC(=O)OC[C@H](C)C(=O)OC[C@H]2O[C@H]1C=C[C@@H]2O | / | / | / | 8%[21 µM] | / | /
N#C/C(=C\c1ccc(-c2cccc(Cl)c2)o1)C(=O)Nc1cccc(C(F)(F)F)c1 | -1% | -25% | 9% | 0%[12.3 µM] | -20% | 89µM*
Cn1c(=O)n(C)c2cc(N3CCOCC3)c(NS(=O)(=O)c3ccc(Br)cc3)cc21 | 0% | 19% | -6% | -4%[12.3 µM] | 12% | 5%
CCc1ccccc1NC(=O)CCNC(=O)Cn1ccc2ccccc2c1=O | 5% | -2% | 17% | 6%[0.0935 µM] | -12% | 3%
O=C(Nc1cccc(Cl)c1)c1ccc2nc(Cc3ccccc3)oc2c1 | -16% | -9%[60.1 µM] | -10% | 3% | 2% | 23%
O=C(Nc1nnc(C23CC4CC(CC(C4)C2)C3)s1)c1ccc(N2C(=O)CCC2=O)cc1 | ? | -41% | 3% | 45µM* | 10µM* | ?
CCn1cc(C(=O)O)c(=O)c2cc(F)c(N3CCN(C(=S)NC(=O)c4cccc(C)c4)CC3)cc21 | -22% | 4% | -2% | / | 8% | 44%
Cc1cccc(CC2S/C(=N/N=C/c3ccco3)N(c3ccccc3)C2=O)c1 (stereo unspecified) | -9% | -10% | -1% | 8% | 35µM* | -4%
Cc1nn(CCCC(=O)Nc2ccccc2C(F)(F)F)c(=O)c2nn(-c3ccccc3)c(C)c12 | -16% | 0% | 18% | 3% | 0% | 4%
Cc1cc(C(=O)COC(=O)c2cc(Cl)ccc2N)c(C)n1Cc1ccco1 | -16% | -41% | -11% | -3% | 40µM* | ?
CCc1ccc(NC(=O)C(C)Sc2nc(-c3ccco3)c(C#N)c(=O)[nH]2)cc1 (stereo unspecified) | 18µM* | -39% | -20% | 2% | -17% | ?
O=C(Nc1nc(-c2ccco2)c(-c2ccco2)s1)C1CCC1 | 25µM* | ? | -26% | 8% | ? | ?
Cc1nc2c(C(=O)NCCc3ccc(Cl)cc3)c[nH]n2c(=O)c1Cc1ccc(Cl)cc1 | 89µM* | ? | ? | 13% | 22µM* | 79µM*
SMILES | Pol eta inh | POLK inh | FEN1 inh | TDP1 block | Pol beta inh | POLI inh
COc1cccc(CN(C)CC(=O)NC(=O)NCc2ccco2)c1 | 18µM* | ? | -14% | ? | 16µM* | 35µM*
CC(C)Nc1nc(NC(C)C)nc(Nn2cnnc2)n1 | 2% | -21% | 0% | 0% | -1% | -11%
CC(C)CC(C(=O)Nc1cccc(O)c1)N1C(=O)c2ccccc2C1=O (stereo unspecified) | -7% | -19% | -7% | / | 8% | -4%
Cc1ccnc2ccc3ccccc3c12 | / | -29% | ? | / | / | ?
Cc1ccc(S(=O)(=O)c2nc(-c3ccccc3)oc2SCC(=O)NC2CCCCC2)cc1 | -10% | -4% | 16% | 3% | -2% | 1%
Cc1ccc(NC(=O)N/C=C/c2ccco2)c(C)c1 | 79µM* | ? | ? | -3% | ? | ?
CCn1cc(C(=O)O)c(=O)c2cc(F)c(N3CCN(S(=O)(=O)c4ccc(NC(C)=O)cc4)CC3)cc21 | ? | -37% | ? | / | 20µM* | -19%
O=C(Nc1ccc(N2CCOCC2)cc1N1CCOCC1)c1ccc([N+](=O)[O-])cc1 | ? | -11% | 6% | 2% | 18% | 25%
O=C(COc1ccccc1Cl)NCc1ccco1 | 7% | -3% | -6% | 7% | -10% | 6%
CC1=C([N+](=O)[O-])C(c2ccc(O)c(O)c2)NC(=O)N1 (stereo unspecified) | -8% | -33% | -1% | / | 8% | 79µM*
O=C(COC(=O)[C@@H]1CCCN1C(=O)c1cccs1)Nc1ccc(F)cc1[N+](=O)[O-] | -22% | 1% | 8% | -8% | 27% | 94%
c1csc(Cc2nn3c(-c4ccncc4)nnc3s2)c1 | ? | 40µM* | ? | / | 32µM* | 20µM*
Cc1ccc(C(=O)Nc2nnc(S(=O)(=O)N3CCCc4ccccc43)s2)cc1 | 89µM* | -11% | 23% | 8% | ? | 100%
CCCCCCCCCCCCCCCCCCc1ccc(C(=O)/C=C/C(=O)O)cc1 | / | -1%[19.4 µM] | / | -9% | / | /
CC(C)c1ccc(/C=C2\C(=N)N3N=C(CC(=O)N4CCCCC4)SC3=NC2=O)cc1 | -3% | ? | -6% | 3% | -33% | 20µM*
COC(=O)Cn1cc(/C=N/NC(=O)COc2cccc3cccnc23)c2ccccc21 | -6% | -9% | -16% | 3% | ? | -11%
CCCCCn1c(N)c(-c2nc3ccccc3s2)c2c([N+](=O)[O-])nn(C)c(=O)c21 | -8% | -14% | -2% | 3% | 34% | 6%
O=C(CCc1nc2sc3c(c2c(=O)[nH]1)CCCC3)NCCc1ccc(Cl)cc1 | -6% | / | / | / | / | /
Cc1ccc(-c2noc(-c3nnn(CC(=O)Nc4cc(Cl)ccc4C)c3N)n2)cc1 | / | -9% | 0% | 8% | -4% | 12%
